This is an account of results in ChEMBL document CHEMBL3988442, “University of Dundee, Small-Polar-MMV Screening Library” (2021).

SMILES strings stand for the structures. For some of these results: Measured potencies and affinities stand elsewhere.

What all share (set-up): scale not given: direction of the effect not stated beside the values
Assay [1] has as its target Protein translocase subunit SecA (Escherichia coli (strain K12)) (UniProt P10408). Briefly: Assay to Identify E. coli SecA ATPase Inhibitors. Type of assay: functional. Conditions: 30 µM.
Assay [2] addresses T1, Ubiquitin-activating enzyme e1, putative (Leishmania donovani (strain BPK282A1)) (UniProt E9BSI1).
T1 sequence (whole entry): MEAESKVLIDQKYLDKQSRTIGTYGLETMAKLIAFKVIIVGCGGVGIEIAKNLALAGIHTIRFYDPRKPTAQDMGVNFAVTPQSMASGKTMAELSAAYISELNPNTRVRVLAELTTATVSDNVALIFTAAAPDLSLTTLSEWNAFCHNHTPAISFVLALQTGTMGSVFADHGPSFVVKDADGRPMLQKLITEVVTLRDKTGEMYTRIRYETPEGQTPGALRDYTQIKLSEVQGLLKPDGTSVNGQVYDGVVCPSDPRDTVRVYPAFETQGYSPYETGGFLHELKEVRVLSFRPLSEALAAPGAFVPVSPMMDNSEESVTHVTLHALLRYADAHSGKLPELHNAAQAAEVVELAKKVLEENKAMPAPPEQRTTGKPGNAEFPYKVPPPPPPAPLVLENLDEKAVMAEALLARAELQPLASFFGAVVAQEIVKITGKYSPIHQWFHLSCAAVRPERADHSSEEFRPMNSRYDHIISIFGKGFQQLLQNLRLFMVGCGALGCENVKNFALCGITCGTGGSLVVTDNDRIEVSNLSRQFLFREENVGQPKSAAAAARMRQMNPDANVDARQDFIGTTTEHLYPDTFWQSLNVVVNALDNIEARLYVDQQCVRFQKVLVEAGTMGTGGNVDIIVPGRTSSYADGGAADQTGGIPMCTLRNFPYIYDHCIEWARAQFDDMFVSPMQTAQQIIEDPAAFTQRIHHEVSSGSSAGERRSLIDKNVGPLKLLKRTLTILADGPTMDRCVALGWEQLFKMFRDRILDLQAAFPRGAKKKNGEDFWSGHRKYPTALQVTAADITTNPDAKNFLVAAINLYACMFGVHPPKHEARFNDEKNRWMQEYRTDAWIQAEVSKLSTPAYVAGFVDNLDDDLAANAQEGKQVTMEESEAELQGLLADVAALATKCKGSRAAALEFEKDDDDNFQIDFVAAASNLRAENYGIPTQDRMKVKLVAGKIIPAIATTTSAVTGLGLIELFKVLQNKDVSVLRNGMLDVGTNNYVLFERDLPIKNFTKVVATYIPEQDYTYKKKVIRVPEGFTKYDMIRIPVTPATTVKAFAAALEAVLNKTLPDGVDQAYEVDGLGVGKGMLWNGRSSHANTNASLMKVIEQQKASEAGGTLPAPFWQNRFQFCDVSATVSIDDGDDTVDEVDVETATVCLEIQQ
Briefly: Leishmania donovani Ubiquitin Activating Enzyme (LdE1). The class given is functional. Conditions: 30 µM.

Assay [3] addresses AMP-activated protein kinase, AMPK (Homo sapiens) (UniProt P54646+O43741+P54619+Q9UGJ0+Q9Y478+Q13131+Q9UGI9). Put plainly: AMP-dependent Kinase enzyme assay. An in vitro enzyme assay that detects ADP turnover that is directly proportional to AMPK activity. This uses naive AMPK that is activated during the assay with MK-8722. Type of assay: functional. Conditions: 30 µM.
For assay [4], the target named is Sialic acid-binding Ig-like lectin 9 (Homo sapiens) (UniProt Q9Y336). Briefly: Hs-Siglec9 ALPHAscreen SOP 20170721. The conditions noted are these: 10 µM.
For assay [5], the system named is Trypanosoma cruzi. Briefly: Trypanosoma cruzi phosphomannomutase and mannose-1-phosphate guanylyltransferase assay. The class given is functional. The conditions noted are these: 10 µM.
For assay [6], the target named is T2, Arginase-2, mitochondrial (Homo sapiens) (UniProt P78540).
T2 sequence (whole entry): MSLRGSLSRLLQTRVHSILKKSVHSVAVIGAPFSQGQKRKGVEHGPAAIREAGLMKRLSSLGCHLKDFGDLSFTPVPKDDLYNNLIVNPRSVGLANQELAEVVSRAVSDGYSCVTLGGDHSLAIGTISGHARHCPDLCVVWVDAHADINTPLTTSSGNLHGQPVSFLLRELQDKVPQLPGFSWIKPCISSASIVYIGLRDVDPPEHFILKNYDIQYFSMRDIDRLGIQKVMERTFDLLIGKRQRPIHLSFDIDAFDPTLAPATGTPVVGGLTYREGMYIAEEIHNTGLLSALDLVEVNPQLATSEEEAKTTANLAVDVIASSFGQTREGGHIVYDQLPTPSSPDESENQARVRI
Put plainly: in vitro enzyme assay to detect the production of urea directly proportional to the activity of Arginase II. Further: in the data most compounds retested in dose-response had high values. The conditions noted are these: 33.3 µM. The class given is functional.

In assay [7] the target is T3, Proteasome subunit beta (Trypanosoma cruzi) (UniProt O96673).
T3 sequence (whole entry): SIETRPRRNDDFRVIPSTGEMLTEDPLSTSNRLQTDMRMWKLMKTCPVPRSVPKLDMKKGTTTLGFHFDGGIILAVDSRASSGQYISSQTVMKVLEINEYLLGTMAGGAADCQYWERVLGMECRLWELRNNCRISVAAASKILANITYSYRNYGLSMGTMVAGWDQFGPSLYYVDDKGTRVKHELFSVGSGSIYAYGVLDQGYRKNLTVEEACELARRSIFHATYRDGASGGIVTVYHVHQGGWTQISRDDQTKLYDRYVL
Put plainly: Trypanosoma cruzi proteasome chymotrypsin-like activity (TcProtChymo) assay. Further: in the data most compounds retested in dose-response had high values. Type of assay: functional. The conditions noted are these: 9.37 µM.

The species named for assay [8] is Homo sapiens. Briefly: To identify inhibition of the IFN signalling (Jak-Stat) pathway via expression of an eGFP reporter gene under the control of an IFN-stimulated response element (ISRE) containing MxA promoter. Type of assay: functional. Conditions: 30 µM. Background: In a reporter assay the amount or activity of a reporter protein is the signal.
The target of assay [9] is T4, Tyrosyl-tRNA synthetase, putative (Trypanosoma cruzi (strain CL Brener)) (UniProt Q4DSP6).
T4 sequence (whole entry): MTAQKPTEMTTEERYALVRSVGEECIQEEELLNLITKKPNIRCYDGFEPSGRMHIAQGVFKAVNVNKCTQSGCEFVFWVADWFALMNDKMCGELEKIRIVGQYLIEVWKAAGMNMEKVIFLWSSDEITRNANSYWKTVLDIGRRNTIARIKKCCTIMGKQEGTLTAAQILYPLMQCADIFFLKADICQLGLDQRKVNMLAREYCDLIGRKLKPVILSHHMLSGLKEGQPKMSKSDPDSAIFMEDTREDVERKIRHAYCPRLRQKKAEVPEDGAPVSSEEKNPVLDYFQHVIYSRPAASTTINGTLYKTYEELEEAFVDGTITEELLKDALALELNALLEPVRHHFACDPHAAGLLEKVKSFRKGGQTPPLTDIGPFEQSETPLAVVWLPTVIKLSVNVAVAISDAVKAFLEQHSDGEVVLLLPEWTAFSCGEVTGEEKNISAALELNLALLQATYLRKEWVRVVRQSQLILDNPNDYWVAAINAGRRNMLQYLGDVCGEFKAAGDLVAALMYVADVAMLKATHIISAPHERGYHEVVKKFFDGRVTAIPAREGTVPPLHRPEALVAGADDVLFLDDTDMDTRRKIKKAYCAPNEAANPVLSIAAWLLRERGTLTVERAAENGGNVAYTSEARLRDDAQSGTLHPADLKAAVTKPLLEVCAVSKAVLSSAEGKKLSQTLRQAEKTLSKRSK
Put plainly: Trypanosoma cruzi tyrosyl tRNA synthetase (TcYRS) _High Tyrosine SOP. Further: in the data most compounds retested in dose-response had high values. Type of assay: functional. Conditions: 30 µM.

The target in assay [10] is T4, Tyrosyl-tRNA synthetase, putative (Trypanosoma cruzi (strain CL Brener)). Briefly: Trypanosoma cruzi tyrosyl tRNA synthetase (TcYRS) SOP. Type of assay: functional. Conditions: 30 µM.
For assay [11], the target named is Chromo domain-containing protein 1 (Saccharomyces cerevisiae (strain ATCC 204508 / S288c) (Baker's yeast)) (UniProt P32657). Put plainly: ScCHD-1 Enzyme Inhibition Assay. Further: in the data most compounds retested in dose-response had high values. Type of assay: functional. Conditions: 30 µM.
Chromo domain-containing protein 1 (Saccharomyces cerevisiae (strain ATCC 204508 / S288c) (Baker's yeast)), sequence (P32657 whole entry, the tested form may be a part): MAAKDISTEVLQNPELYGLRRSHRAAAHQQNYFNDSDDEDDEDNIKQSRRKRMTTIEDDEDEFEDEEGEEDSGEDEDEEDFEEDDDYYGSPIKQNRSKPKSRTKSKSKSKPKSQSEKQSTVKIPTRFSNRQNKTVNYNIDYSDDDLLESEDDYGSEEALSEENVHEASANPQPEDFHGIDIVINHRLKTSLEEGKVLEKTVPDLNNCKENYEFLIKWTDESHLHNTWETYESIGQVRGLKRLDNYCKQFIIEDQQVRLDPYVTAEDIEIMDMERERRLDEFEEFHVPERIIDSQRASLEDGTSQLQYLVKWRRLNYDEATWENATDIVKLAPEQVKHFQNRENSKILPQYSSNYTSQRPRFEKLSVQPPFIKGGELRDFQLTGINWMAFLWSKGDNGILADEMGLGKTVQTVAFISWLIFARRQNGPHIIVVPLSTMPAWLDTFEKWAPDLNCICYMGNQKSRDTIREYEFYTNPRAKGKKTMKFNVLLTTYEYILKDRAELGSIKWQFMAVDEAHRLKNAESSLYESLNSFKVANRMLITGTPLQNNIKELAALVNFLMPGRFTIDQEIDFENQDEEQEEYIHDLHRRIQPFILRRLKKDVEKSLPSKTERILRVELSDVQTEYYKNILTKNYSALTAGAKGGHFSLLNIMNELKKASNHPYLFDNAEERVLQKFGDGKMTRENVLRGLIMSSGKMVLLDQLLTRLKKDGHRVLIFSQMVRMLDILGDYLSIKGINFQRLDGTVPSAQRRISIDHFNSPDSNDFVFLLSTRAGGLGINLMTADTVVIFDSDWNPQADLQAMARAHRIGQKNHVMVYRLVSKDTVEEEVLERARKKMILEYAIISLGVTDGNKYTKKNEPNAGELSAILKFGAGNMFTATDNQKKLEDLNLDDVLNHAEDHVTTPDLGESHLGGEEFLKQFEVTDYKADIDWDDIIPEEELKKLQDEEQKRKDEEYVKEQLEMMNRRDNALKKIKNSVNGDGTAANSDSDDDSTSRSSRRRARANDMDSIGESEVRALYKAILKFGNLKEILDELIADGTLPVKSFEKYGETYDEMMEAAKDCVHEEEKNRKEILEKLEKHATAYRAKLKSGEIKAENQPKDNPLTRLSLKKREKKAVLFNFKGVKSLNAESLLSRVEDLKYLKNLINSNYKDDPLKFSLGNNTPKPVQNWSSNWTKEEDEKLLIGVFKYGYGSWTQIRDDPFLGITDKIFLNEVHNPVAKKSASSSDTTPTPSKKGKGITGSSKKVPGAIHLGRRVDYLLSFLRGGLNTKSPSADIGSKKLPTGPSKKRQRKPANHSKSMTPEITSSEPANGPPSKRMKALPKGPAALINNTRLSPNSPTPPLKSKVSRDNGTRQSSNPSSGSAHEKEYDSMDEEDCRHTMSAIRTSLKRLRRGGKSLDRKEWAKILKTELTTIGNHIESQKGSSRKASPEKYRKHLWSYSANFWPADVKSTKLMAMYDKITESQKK

Protein translocase subunit SecA (Escherichia coli (strain K12)), sequence (P10408 whole entry): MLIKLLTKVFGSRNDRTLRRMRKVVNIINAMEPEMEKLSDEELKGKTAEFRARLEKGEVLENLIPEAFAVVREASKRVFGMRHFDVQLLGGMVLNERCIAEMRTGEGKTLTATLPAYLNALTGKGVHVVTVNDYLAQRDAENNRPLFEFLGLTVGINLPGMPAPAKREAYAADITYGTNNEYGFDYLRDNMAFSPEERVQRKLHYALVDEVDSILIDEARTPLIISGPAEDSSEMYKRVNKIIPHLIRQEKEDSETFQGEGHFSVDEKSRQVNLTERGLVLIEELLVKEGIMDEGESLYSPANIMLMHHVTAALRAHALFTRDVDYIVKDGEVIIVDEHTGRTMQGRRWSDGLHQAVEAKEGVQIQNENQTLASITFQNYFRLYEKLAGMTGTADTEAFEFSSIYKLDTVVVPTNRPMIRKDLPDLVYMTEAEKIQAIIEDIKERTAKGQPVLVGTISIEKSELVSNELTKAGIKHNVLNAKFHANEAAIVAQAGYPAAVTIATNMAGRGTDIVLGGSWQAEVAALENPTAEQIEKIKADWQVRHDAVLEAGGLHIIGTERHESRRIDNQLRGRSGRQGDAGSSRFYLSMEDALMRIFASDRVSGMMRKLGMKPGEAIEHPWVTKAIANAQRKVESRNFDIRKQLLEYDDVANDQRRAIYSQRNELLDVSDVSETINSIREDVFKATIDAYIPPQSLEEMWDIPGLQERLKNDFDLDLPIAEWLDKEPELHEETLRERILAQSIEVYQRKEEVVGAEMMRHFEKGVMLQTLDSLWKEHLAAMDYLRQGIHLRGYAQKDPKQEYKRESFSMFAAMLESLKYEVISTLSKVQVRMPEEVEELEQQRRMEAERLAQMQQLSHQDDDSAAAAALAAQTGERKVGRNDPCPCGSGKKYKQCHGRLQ
Sialic acid-binding Ig-like lectin 9 (Homo sapiens), sequence (Q9Y336 whole entry): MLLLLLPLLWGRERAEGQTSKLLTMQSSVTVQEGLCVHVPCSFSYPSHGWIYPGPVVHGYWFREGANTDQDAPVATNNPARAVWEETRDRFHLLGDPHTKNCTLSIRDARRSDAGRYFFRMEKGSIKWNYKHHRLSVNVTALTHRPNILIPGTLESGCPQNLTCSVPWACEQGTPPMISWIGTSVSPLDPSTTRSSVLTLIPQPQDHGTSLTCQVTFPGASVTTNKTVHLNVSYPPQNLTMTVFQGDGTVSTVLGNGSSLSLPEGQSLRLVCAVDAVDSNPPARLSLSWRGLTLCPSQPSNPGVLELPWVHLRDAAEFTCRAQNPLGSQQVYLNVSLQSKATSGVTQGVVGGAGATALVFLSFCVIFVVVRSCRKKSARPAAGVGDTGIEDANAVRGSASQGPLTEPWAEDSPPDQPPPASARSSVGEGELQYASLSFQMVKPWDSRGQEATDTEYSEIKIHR

On to `O=C(c1cccnc1N1CCOCC1)N1CCCC(n2ccnc2)C1` (stereo unspecified), for which the Percent Effect in [1] is -1.05%; in assay [2], 18.4%; in assay [3], 3.79%; in [4], 3.27%; in [5], -3.76%; in assay [6], -1.53%. In addition, the Percent Effect in assay [7] is 9.36%; in assay [8] it was 0.0212%; in assay [9] it was 4.41%; in assay [10] it was 17.1%; in [11], -9.1%.
Take `CCc1ccc(C(=O)NC2CCN(c3cnn(C)c3)C2=O)o1` (stereo unspecified): the Percent Effect is -6.02% in assay [1]; 2.7% in [2]; -5.86% in [3]; 6.69% in assay [4]; 8.11% in assay [5]; -0.744% in assay [6]. Also, the Percent Effect is 8.84% in assay [7]; -0.708% in assay [8]; 3.23% in assay [9]; 11.1% in assay [10]; -7.33% in [11].
For the compound `CC1CCN(CCCNS(=O)(=O)c2cccc(F)c2)CC1`, the Percent Effect in assay [1] was -4.57%; in assay [2] it was 7.79%; in assay [3], 0.601%; in [4] it was 5.46%; in [5] it was -2.46%; in assay [6], -13.8%. For the same compound, the Percent Effect is 0.166% in [7]; -11.1% in assay [8]; 5.38% in [9]; 13.6% in [10]; -2.91% in assay [11].
For the compound `CC(C)c1nc(C2CCCN2CC(=O)N2CCNC2=O)no1` (stereo unspecified), the Percent Effect is -3.33% in assay [1]; 2.63% in [2]; -0.208% in [3]; -4.56% in assay [4]; 5.26% in assay [5]; 1.15% in assay [6]. For the same compound, the Percent Effect is 1.34% in assay [7]; -5.94% in assay [8]; -0.49% in [9]; 4.88% in [10]; -10.2% in assay [11].
Regarding `CN(CC(=O)N1CCN(c2ncccn2)CC1)c1ccc(Cl)cn1`, the Percent Effect in [1] is 0.47%; in assay [2] it was 8.11%; in assay [3] it was -0.12%; in [4], 10.1%; in [5] it was 5.79%; in assay [6], 14.3%. For the same compound, the Percent Effect in assay [7] was 9.83%; in assay [8], 16.3%; in [9], 4.76%; in [10], 14.6%; in assay [11] it was -1.14%.
On to `CC(C)(C)c1nc(CN2CCCC2Cn2cccn2)no1` (stereo unspecified), for which the Percent Effect in [1] was -1.54%; in assay [2], 26%; in assay [3], -0.88%; in assay [4], -2.85%; in assay [5], 2.81%; in [6], 6.41%. Besides, the Percent Effect in assay [7] is 17.7%; in assay [8], 18.5%; in assay [9], 12.6%; in assay [10] it was 26.8%; in assay [11], -9.21%.
For the compound `Cc1cccc(C(=O)Nc2ccc(OC3CCN(C)CC3)cc2)c1`, the Percent Effect in assay [1] is -3.56%; in assay [2] it was 7.79%; in assay [3], 6.98%; in assay [4], 12%; in assay [5], 7.57%; in [6], 22.1%. The Percent Effect in [7] was 7.82%; in [8] it was -1.95%; in assay [9], 5.38%; in [10], 13.6%; in [11], -8.12%.
Take `O=C(CN1CCCC(O)C1)NC(=O)NCc1cccs1` (stereo unspecified): the Percent Effect was -3.76% in assay [1]; 13.2% in assay [2]; 7.52% in assay [3]; -8.38% in [4]; -5.16% in [5]; -3.55% in assay [6]. For the same compound, the Percent Effect was 11.8% in assay [7]; 15.4% in assay [8]; 3.19% in assay [9]; 7.79% in assay [10]; -1.85% in assay [11].
In the case of `O=C(NC1=NCCCN1c1ccc(Cl)cc1)c1cccc(Cl)c1`, the Percent Effect in assay [1] was -4.08%; in assay [2], -5.2%; in [3], 0.353%; in assay [4] it was -0.0638%; in [5], -6.39%; in assay [6], 1.38%. The Percent Effect in assay [7] is 15.1%; in assay [8], 3.87%; in [9], -5.38%; in [10], -8.64%; in assay [11], 0.69%.
In the case of `COc1cccc(COCC(O)CN2CC(n3cccn3)C2)c1` (stereo unspecified), the Percent Effect in [1] was 0.892%; in [2], 21.1%; in assay [3] it was 5.98%; in assay [4] it was 1.34%; in [5], 6.58%; in assay [6], -0.383%. The Percent Effect is 10.4% in assay [7]; -16.2% in assay [8]; 7.35% in assay [9]; 19.5% in assay [10]; -12.6% in assay [11].
For `CC(=O)N1CCC(c2nccnc2Oc2ccccc2)CC1`, the Percent Effect is -6.13% in assay [1]; 4.05% in assay [2]; 4.17% in [3]; -0.964% in assay [4]; -6.32% in [5]; -3.02% in assay [6]. The Percent Effect worked out at 4.06% in [7]; 13.5% in [8]; 2.15% in [9]; 1.3% in [10]; 11.4% in assay [11].
